INS promoter inh = TRM-6 insulin promoter activity inhibition. actives 0.9% (n = 130,000). TRM-6 cells (human fetal islet line), insulin promoter-eGFP reporter, imaging; reporter expression induced with tamoxifen. AID 1273. inhibition, % at 2 µM;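 active = inhibition above the mean plus 3 SD, with well images judged a real hit on visual review, cut at about 60% in these data, passing the limit was not always enough; inconclusive = inhibition over the cutoff but images rejected on review; inactive = inhibition not above the cutoff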
Ins promoter up = MIN6 insulin promoter up-regulation. MIN6 insulin promoter-GFP reporter, high-content imaging; active compounds read high. z-score at 5 µM. actives 0.3% (n = 190,000). AID 1625;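 active = z-score above 3 at 5 µM with at least 500 cells counted in the well; inconclusive = wells under 500 cells, flagged as cytotoxic or low count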
Lmaj promast = reduces viability of Leishmania major promastigotes; inhibition, % at 10 µM; actives 9% (n = 200,000); resazurin fluorescence viability; in the data active = inhibition above about 50%;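 note: promastigotes grown with compound for 44 hours at 28 °C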
ROMK primary = modulators of human ROMK potassium channel | P48048 | Tet-inducible ROMK, thallium flux fluorescence; actives lie on both sides | B-score at 10 µM | actives 2% (n = 130,000);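 active = signal ratio slope over the read window, or its plate-corrected B-score, at least 3 SD from the plate mean, either direction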;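 note: B-score of the F/F0 ratio slope over 7 to 12 s after thallium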
WT yeast gro inh = growth inhibition of WT yeast, mitochondrial fusion screen. mitochondrial fusion phenotypic screen, WT strain. inhibition, % at 10 µM. actives 2.1% (n = 190,000). AID 1362; in the data active = inhibition above about 58%; tested in S. cerevisiae
KCC2 mod = KCC2 (human) Cl- transport modulation; Q9H2X9; KCC2 cells, thallium flux FluoZin-2 fluorescence; B-score of Tl+ flux slope (higher = more flux/activation; lower = inhibition) at 10 µM; actives 2.2% (n = 190,000); AID 1456;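 active = thallium flux slope and its plate-corrected score both differing from the plate sample mean at a set confidence after two filtering rounds, in either direction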;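 note: slope of fluorescence scaled to starting intensity during 10 to 20 s after thallium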
Target sequence (Q9H2X9 whole entry, looked up): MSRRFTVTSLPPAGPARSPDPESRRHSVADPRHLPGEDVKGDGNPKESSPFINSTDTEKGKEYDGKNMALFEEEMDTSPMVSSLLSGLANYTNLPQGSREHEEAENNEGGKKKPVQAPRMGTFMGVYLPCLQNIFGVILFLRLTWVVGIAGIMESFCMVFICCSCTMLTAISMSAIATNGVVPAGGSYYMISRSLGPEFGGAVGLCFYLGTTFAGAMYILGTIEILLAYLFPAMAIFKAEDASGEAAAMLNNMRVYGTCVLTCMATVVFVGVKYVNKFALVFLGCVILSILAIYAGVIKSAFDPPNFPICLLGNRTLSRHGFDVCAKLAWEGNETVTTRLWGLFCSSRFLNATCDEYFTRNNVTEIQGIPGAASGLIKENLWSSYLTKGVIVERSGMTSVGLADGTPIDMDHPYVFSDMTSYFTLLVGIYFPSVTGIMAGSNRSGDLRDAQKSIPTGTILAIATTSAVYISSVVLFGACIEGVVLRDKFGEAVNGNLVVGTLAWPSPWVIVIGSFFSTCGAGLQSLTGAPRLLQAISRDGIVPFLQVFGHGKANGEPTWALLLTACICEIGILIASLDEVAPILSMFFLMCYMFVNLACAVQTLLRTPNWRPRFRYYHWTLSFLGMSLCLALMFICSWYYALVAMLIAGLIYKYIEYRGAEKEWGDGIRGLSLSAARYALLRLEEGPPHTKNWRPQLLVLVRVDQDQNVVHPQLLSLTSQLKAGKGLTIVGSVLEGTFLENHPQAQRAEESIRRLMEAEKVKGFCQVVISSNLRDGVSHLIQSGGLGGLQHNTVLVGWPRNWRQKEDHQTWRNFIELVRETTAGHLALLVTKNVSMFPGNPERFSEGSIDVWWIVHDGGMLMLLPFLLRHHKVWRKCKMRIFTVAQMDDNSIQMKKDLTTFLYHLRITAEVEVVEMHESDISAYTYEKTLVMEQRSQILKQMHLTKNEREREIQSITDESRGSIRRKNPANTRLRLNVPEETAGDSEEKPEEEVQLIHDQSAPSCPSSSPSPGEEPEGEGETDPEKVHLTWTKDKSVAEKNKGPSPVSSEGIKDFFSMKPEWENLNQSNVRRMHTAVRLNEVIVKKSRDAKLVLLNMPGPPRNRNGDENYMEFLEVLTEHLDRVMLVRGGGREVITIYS
ROMK retest = retested hit modulating human ROMK potassium channel. shares compounds with ROMK primary. ROMK thallium flux, fluorescence ratio; active compounds read low. normalized thallium flux (F/F0 slope) at 10 µM. actives 54% (n = 3,000). AID 1917;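 active = Flux at 10 µM at least 3 SD below or above vehicle control mean in one or both replicates; inconclusive = no clear call, values can overlap the other calls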
* marks the source's active call; other numbers are inactive results; i = inactive; ? = inconclusive; nt = no result given. Sampled rows, rich in hits. Any-hit rate of the full collection: about 12%.

SMILES	INS promoter inh	Ins promoter up	Lmaj promast	ROMK primary	WT yeast gro inh	KCC2 mod	ROMK retest
CCCCCCc1ccc(-c2ncc(N)cn2)cc1	-19	0.04	-3	-4.3*	7	-0.55	0.081
CSc1ccc(-c2nc(CN(C)C3CCOC3)c(C)o2)cc1 (stereo not given)	nt	-0.43	2	-0.12	12	nt	nt
Cc1ccc2nc(NC(=O)C(NS(=O)(=O)c3cccc4nsnc34)C(C)C)sc2c1 (stereo not given)	nt	-0.46	96*	nt	14	-0.028	0.062*
COc1ccc(OCC(O)CN(CCO)CC(O)Cn2ccc3ccccc32)cc1 (stereo not given)	-44	-0.13	-2	-2.3	-15	-0.061	nt
COC(=O)Cc1c(C)nc2nc(-c3ccc(Cl)cc3)[nH]n2c1=O	8	-0.52	0	0.61	-6	0.37	nt
COC(=O)c1cc(S(=O)(=O)Nc2nn(C)c3ccccc23)oc1C	nt	0.26	nt	nt	nt	0.62	nt
O=C(N[C@@H](Cc1c[nH]c2ccccc12)C(=O)O)c1ccc(Cl)cc1	40	-0.4	-5	1.3	-16	0	nt
Cn1c(=O)c2c(nc(NCCNC(=O)c3ccco3)n2Cc2ccc(Cl)cc2Cl)n(C)c1=O	0	0.75	-2	0.12	7	0.34	nt
Cc1nnc2ccc(-c3ccc(NC(=O)c4ccc(Cl)nc4)cc3)nn12	nt	-0.03	-5	0.23	-11	0.018	nt
CC12CCC(C(=O)NCc3ccc4c(c3)OCO4)(CC1=O)C2(C)C (stereo not given)	14	-0.14	-1	-0.43	27	nt	nt
Cc1c(N=Cc2cc(Br)cc(Br)c2O)cccc1C(=O)O	23	0.36	9	3.4*	3	-0.9	0.1*
COc1ccccc1N1CCN(C2CCN(C3CCC(c4ccccc4)CC3)CC2)CC1 (stereo not given)	nt	nt	99*	-3.1*	12	0.28	0.061*
Cc1cc(NC(=O)CCN2C(=O)C3C4CCC(C4)C3C2=O)c(C)cc1Br (stereo not given)	-7	-0.37	4	nt	14	-1	nt
COc1ccc2nc(NCc3ccccc3)[nH]c2c1	0	-0.28	26	nt	-5	nt	nt
Cc1ccc(Cl)c(OCC(=O)Nc2ccc3c(c2)OCCO3)c1	18	0.67	-2	nt	-27	0.045	nt
CCOc1cccc(NC(=O)CSc2nc(C)c3c(c2C#N)CCCC3)c1	11	-0.06	-3	nt	-7	1.5	0.076
O=C(NCC(=O)N(c1ccccc1)C(C(=O)NC1CCCC1)c1ccncc1)c1ccco1 (stereo not given)	44	nt	-6	0.081	nt	-0.48	nt
CCOc1ccc(NC2OCC(O)C(O)C2O)c([N+](=O)[O-])c1 (stereo not given)	nt	0.06	6	-8.9*	4	-0.55	0.074
CN(C)c1ccc(/C=C/c2cc[n+](C)cc2)cc1	-174	?	99*	-7.3*	-2	-1.7	0.044*
COc1cc(C(=O)NCc2ccco2)c(Br)c(OC)c1OC	40	-0.21	-6	0.14	7	nt	nt
O=C(/C=C/c1ccccc1)c1ccc2c(c1)OCCCCO2	nt	-0.99	44	nt	15	-0.22	nt
O=C(CSCc1ccccc1)NNC(=S)Nc1cccc(Cl)c1Cl	37	-0.2	-13	nt	27	3.6	0.079
Cc1c(C(=O)O)cccc1-c1ccc(/C=N/Nc2ccc(Br)cc2)o1	32	0.33	-16	1.7*	50	-1.3	0.1*
O=C(CN(C1CCCCC1)S(=O)(=O)c1ccc(F)cc1)Nc1ccc2c(c1)OCO2	-6	-1.1	24	-3.3*	-2	1.1	0.064*
Cc1nc(NC(=O)c2cccnc2)ccc1Br	-9	0.77	-4	nt	-3	0.13	0.079
SMILES	INS promoter inh	Ins promoter up	Lmaj promast	ROMK primary	WT yeast gro inh	KCC2 mod	ROMK retest
COc1ccc(Cl)cc1NC(=O)/C=C\C(=O)O	nt	nt	-2	0.023	-27	0.015	nt
O=C(NCc1ccco1)C1CC(c2ccc(Cl)cc2)=NO1 (stereo not given)	nt	-0.03	-6	4.6*	14	-0.48	0.093
CN(C)c1cccc(C(=O)NNC(=S)NC2CCCC2)c1	nt	-0.32	-3	-0.1	17	-0.12	nt
O=S(=O)(Nc1cccc(-c2cn3cccnc3n2)c1)c1ccc(-c2ccccc2)cc1	7	nt	1	nt	13	-1.8	0.073
CN(C)CCNC(=O)/C(=C/c1ccc(-c2cccc([N+](=O)[O-])c2)o1)NC(=O)c1ccccc1	45	0.13	46	-4.5*	0	0.65	0.053*
C=CCNc1sc(C(=O)c2ccc(Br)s2)c(N)c1C#N	nt	nt	-2	-3.6*	1	-3.1	0.056*
NC1=NC2(CCCCC2)N(c2cccc(Cl)c2)C(N)=N1	-240	nt	1	nt	11	0.96	nt
CCCS(=O)(=O)N1CCC(C(=O)NCCCN2CCC(Cc3ccccc3)CC2)CC1	6	-0.36	-7	-4.3*	-1	-1.7	0.077
CN(C)C(=O)CC12CC3CC(C1)CC(CC(=O)N(C)C)(C3)C2	12	0.53	-1	1.5	1	2.7	nt
COc1ccc(Nc2ncnc3ccccc23)cc1	34	-0.56	12	-0.54	7	nt	nt
O=C(NCc1cccs1)C1CCC(=O)N1C1CCCCC1 (stereo not given)	-62	-0.2	-4	-0.03	10	nt	nt
CSS(=O)(=O)c1cccc2cccnc12	nt	0.03	nt	nt	nt	2.8	0.09
CCCCNC(=O)/C(C#N)=C/c1cccnc1	0	0.21	93*	-3.3*	15	1.5	0.05*
CCn1c(=O)c([N+](=O)[O-])c(Cl)c2ccccc21	36	0.28	-3	-4.9*	62*	-2.4	0.046*
Cc1ccnc(NS(=O)(=O)c2ccc(NC(=O)CCS(=O)(=O)c3ccccc3)cc2)n1	-33	0.2	-4	-0.17	1	0.84	nt
O=C1ON=C(c2cccc([N+](=O)[O-])c2)/C1=C/c1ccc(O)cc1	-33	0.44	38	-4.6*	-2	-0.18	0.065*
COc1ccc(CNC(=O)C(c2ccncc2)N(C(=O)Cc2cccs2)c2ccccc2)cc1 (stereo not given)	nt	-0.48	8	-1.3	-2	-0.62	nt
O=C(Oc1ccc(Nc2ncnc3ccccc23)cc1)c1cccnc1	nt	0.93	1	-2.9*	-9	-2.2	0.065*
CC(C(=O)NC(=O)NC1CCCCC1)N1CCN(C(c2ccccc2)c2ccccc2)CC1 (stereo not given)	3	-0.4	39	-3.3*	73*	-0.6	0.057*
COC(=O)/C=C1\SC(=NC(=O)c2cccc(Cl)c2)NC1=O	12	0.44	48	nt	1	1.6	0.052*
Brc1cccc(OCCSc2ncccn2)c1	nt	0.06	-1	1.8	15	-1.3	nt
CCN1C(=O)c2cccc3c(S(=O)(=O)Nc4ccccc4OC)ccc1c23	-109	-0.17	17	nt	33	-1.6	0.062*
Cc1cccc(C(=O)NC2CC3CCCC(C2)N3S(=O)(=O)c2ccccc2)c1 (stereo not given)	-31	-0.22	44	-2.7	-21	-0.62	nt
O=C1/C(=C/c2ccncc2)SC(=S)N1C1CCCCC1	nt	0.17	11	nt	8	-0.26	nt
